Test results reported in ChEMBL document CHEMBL3988442, “University of Dundee, Small-Polar-MMV Screening Library” (2021).
The whole screen tested about 48,000 compounds, of which about 13,000 (27%) showed an effect of 50% or more. This is one part of the list.

Tested on: Wolbachia pipientis
Assay: Anti-Wolbachia Cell-Based Screen
Format: functional
Design: scale not given: in the data most compounds retested in dose-response had high values
Conditions: 5 µM

Compound	Percent Effect [%]
O=C(NCCc1ccc(F)cc1)NCC(O)c1cccc(F)c1 (stereo not given)	98.05
CCn1cc(NC(=O)C2CCN(Cc3ccccc3C#N)CC2)cn1	4.672
O=C(O)c1cccc(CC2CCN(c3ncccn3)CC2)c1	-1.664
COCCn1c2c(ccc1=O)CCN(C(=O)NC1CC1)CC2	105.3
NS(=O)(=O)CCN1CCN(c2cc(F)ccc2F)CC1	-4.797
Cc1noc(C)c1CSCc1nc(N)c2ccccc2n1	-9.423
COC(=O)N1CCC(NC(=O)c2cc(S(N)(=O)=O)ccc2C)CC1	98.52
Cc1nn(CC(C)C)c(N(C)C)c1CNCc1ccnn1C	113.6
Cc1noc(C2CCCN(C(=O)c3ccc(Br)cc3F)C2)n1 (stereo not given)	4.795
O=C1CC(C(=O)O)C2(CCN(C(=O)NCc3ccc(Cl)cc3)CC2)N1 (stereo not given)	6.317
COCCN1CCCC1c1nccnc1Nc1nc(C)cs1 (stereo not given)	-1.129
CC(C)c1ncncc1C(=O)N1CCN(Cc2ccccn2)CC1	108.4
CCS(=O)(=O)N1CCN(C(=O)NC(C)C)CC2(CC(=O)N(C)C2)C1 (stereo not given)	-2.042
Cc1ccc(CN2CCN(CC(=O)N(C)C)[C@@H]3CS(=O)(=O)C[C@@H]32)cc1C	8.037
Cc1cccc(CN2CC3(CCN(C(=O)C4CC4)CC3)OCC2=O)n1	113.2
CC(=O)N(CCc1nc(-c2cc(C(N)=O)oc2C)cs1)C(C)C	1.206
Cc1c(C(C)NC(=O)Nc2ccc(F)cc2F)cnn1C (stereo not given)	-7.694
CCn1cc(CN2CCCN(C(=O)CCc3cccs3)CC2)cn1	101.9

Compound	Percent Effect [%]
Cc1ccsc1C(=O)NC1CCN(c2cnn(C)c2)C1=O (stereo not given)	-14.12
Cc1nc(C)c(-c2nnc(SCC(=O)O)n2C(C)c2ccccc2)o1 (stereo not given)	4.033
CN1C[C@@H](O)[C@]2(CCN(C(=O)c3ccccc3)C2)S1(=O)=O	126.2
CCc1nc(CN2CCN(C(=O)c3cc(C)nn3C)CC2)cs1	-4.839
CCS(=O)(=O)N1CCc2ccc(NC(=O)Nc3cccc(C)c3)cc21	127.7
C[C@@H]1CN(CCC(=O)N(C)Cc2ccccc2)CC[C@@]1(O)C1CCC1	22.93
O=C(Nc1cnc(C2CC2)nc1)N1CCC(CN2CCCC2)C1 (stereo not given)	2.987
O=C(NCC1(O)CCOC1)NCC1(c2ccccc2Cl)CC1 (stereo not given)	3.661
CN(Cc1cn2c(n1)CN(Cc1nccs1)CC2)Cc1ccco1.O=C(O)C(F)(F)F.O=C(O)C(F)(F)F	-16.64
CN1CCN(Cc2cn3c(n2)CN(Cc2ccccn2)CC3)CC1	100
O=C(COc1coc(CN2CCCC2)cc1=O)NCc1ccccc1Cl	13.29
O=C(NCCN1CCCC1)c1nc2c(o1)CN(c1ncccn1)C2	-7.93
COC(=O)c1ccc(C(=O)NCc2ccc(Br)cc2)cn1	0.8592
CNS(=O)(=O)Cc1ccccc1CNc1ccc(C#N)cn1	4.345
COc1ncccc1C(=O)N1CCC(c2nc3c(C)cccc3[nH]2)CC1	-11.64
Nc1ncc(C(=O)N2CCC(O)(CO)CC2)c(-c2ccccc2)n1	-11.61
Cc1cccnc1CN1CCN(CC(=O)N(C)C)[C@@H]2CS(=O)(=O)C[C@@H]21	1.676
